# Reference: article PMC7862700, “An all-to-all approach to the identification of sequence-specific readers for epigenetic DNA modifications on cytosine”
# Legend:
# Experiment in all cases: DAPPL (digital affinity profiling via proximity ligation, sequencing); 10 mM Tris-HCl pH 7.5, 50 mM NaCl, 1 mM DTT, 4% glycerol, room temperature, 30 min; GST-TFs on glutathione beads, 16-mer random dsDNA library, 0.1% formaldehyde crosslink after washing; high values mean tight binding
# [1] = target: T1, FEV (Homo sapiens, UniProt Q99581 1-238); details: protein: recombinant; tags: N-terminal GST; dsDNA, one strand shown
# T1 sequence: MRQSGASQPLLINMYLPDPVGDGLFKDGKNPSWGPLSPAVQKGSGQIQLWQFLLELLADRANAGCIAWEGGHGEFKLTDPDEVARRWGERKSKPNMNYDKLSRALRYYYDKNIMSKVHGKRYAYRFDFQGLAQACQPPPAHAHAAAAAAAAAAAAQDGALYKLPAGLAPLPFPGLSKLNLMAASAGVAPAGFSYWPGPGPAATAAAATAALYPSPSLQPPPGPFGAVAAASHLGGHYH
# Summary of the method: (§1)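 Each value of binding signal is a hexamer's read frequency for a factor divided by the same hexamer's frequency in the tag-only sample. Barcoded, bead-captured GST fusions of human transcription factors made in yeast were pooled with that sample and incubated with 200 nmole of a random double-stranded 16-mer DNA library in Tris/NaCl/DTT/glycerol buffer at room temperature for 30 min. Washing, 0.1% formaldehyde crosslinking, proximity ligation, PCR and Illumina NextSeq500 sequencing followed.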
# [2] = target: ETV5 (Homo sapiens, UniProt P41161 1-510); details: protein: recombinant; tags: N-terminal GST; dsDNA, one strand shown
# Summary of the method: as §1
# [3] = target: HSF1 (Homo sapiens, UniProt Q00613 1-529); details: protein: recombinant; tags: N-terminal GST; chain copies: 3; dsDNA, one strand shown
# Summary of the method: as §1
# [4] = target: T2, SPIC (Homo sapiens, UniProt Q8N5J4 1-248); details: protein: recombinant; tags: N-terminal GST; dsDNA, one strand shown
# T2 sequence: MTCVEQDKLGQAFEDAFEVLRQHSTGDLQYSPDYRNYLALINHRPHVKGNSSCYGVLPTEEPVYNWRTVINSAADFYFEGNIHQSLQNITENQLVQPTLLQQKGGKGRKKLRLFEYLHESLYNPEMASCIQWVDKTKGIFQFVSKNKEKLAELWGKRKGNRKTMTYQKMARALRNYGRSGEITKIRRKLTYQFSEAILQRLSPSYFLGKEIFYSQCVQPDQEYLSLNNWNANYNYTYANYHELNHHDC
# Summary of the method: as §1
# [5] = target: ELF4 (Homo sapiens, UniProt Q99607 1-663); details: protein: recombinant; tags: N-terminal GST; dsDNA, one strand shown
# Summary of the method: as §1
# [6] = target: T3, ELK4 (Homo sapiens, UniProt P28324-2 1-405); details: protein: recombinant; tags: N-terminal GST; dsDNA, one strand shown
# T3 sequence: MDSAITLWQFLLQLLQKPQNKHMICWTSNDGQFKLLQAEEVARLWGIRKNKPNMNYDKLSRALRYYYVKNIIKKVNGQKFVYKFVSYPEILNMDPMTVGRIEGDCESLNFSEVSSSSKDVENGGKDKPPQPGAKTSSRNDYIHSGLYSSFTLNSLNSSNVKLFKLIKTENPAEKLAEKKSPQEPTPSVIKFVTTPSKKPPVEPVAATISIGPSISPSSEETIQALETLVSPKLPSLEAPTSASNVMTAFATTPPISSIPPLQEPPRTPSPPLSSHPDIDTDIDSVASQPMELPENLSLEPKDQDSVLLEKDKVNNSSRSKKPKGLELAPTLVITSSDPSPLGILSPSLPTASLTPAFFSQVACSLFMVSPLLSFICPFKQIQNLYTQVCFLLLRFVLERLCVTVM
# Summary of the method: as §1
# [7] = target: T4, ETV2 (Homo sapiens, UniProt O00321 1-342); details: protein: recombinant; tags: N-terminal GST; dsDNA, one strand shown
# T4 sequence: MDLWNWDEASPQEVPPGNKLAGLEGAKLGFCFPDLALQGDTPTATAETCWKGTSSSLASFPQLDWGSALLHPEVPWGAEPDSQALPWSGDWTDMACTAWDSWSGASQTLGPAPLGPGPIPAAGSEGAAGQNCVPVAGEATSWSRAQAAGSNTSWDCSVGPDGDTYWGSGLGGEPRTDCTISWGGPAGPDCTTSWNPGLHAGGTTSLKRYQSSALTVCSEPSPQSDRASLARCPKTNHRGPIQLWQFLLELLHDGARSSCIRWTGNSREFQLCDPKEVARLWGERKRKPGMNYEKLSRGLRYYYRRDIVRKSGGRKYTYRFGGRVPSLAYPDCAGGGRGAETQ
# Summary of the method: as §1
# [8] = target: T5, ELF3 (Homo sapiens, UniProt P78545 1-371); details: protein: recombinant; tags: N-terminal GST; dsDNA, one strand shown
# T5 sequence: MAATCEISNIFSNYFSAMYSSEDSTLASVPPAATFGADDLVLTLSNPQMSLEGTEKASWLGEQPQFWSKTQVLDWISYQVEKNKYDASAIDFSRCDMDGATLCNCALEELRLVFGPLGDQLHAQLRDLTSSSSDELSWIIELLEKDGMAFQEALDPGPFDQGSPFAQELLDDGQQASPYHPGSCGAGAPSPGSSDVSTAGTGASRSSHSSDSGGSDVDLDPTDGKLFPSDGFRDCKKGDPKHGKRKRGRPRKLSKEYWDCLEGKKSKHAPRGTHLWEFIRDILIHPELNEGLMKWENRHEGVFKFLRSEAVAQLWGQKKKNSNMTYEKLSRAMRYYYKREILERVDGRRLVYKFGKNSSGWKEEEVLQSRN
# Summary of the method: as §1
# [9] = target: CRX (Homo sapiens, UniProt O43186 1-299); details: protein: recombinant; tags: N-terminal GST; dsDNA, one strand shown
# Summary of the method: as §1
# [10] = target: ETV1 (Homo sapiens, UniProt P50549 1-477); details: protein: recombinant; tags: N-terminal GST; dsDNA, one strand shown
# Summary of the method: as §1
# Chain of CRX (O43186 whole entry): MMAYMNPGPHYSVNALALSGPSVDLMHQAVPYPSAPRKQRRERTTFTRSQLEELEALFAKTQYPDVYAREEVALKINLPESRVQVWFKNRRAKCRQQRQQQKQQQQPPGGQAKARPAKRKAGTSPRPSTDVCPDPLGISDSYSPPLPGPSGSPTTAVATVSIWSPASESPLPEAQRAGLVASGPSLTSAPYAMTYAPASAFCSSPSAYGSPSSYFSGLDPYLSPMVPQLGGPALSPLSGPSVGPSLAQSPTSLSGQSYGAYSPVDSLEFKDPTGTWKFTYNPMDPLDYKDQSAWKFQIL
# Chain of ETV1 (P50549 whole entry): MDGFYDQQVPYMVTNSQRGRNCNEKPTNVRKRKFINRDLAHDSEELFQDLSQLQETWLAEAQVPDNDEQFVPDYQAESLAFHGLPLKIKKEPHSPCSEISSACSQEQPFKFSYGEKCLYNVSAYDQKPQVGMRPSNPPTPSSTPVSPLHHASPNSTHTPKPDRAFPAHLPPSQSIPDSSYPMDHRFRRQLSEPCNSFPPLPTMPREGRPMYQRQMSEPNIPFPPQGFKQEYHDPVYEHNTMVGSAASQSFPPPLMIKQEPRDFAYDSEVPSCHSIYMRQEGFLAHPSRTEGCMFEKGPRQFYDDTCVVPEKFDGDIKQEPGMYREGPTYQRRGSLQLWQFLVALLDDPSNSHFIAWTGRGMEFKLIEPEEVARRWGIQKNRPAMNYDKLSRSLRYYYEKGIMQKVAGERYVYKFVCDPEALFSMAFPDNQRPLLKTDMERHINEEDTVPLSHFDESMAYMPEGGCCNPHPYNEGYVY
# Chain of ELF4 (Q99607 whole entry): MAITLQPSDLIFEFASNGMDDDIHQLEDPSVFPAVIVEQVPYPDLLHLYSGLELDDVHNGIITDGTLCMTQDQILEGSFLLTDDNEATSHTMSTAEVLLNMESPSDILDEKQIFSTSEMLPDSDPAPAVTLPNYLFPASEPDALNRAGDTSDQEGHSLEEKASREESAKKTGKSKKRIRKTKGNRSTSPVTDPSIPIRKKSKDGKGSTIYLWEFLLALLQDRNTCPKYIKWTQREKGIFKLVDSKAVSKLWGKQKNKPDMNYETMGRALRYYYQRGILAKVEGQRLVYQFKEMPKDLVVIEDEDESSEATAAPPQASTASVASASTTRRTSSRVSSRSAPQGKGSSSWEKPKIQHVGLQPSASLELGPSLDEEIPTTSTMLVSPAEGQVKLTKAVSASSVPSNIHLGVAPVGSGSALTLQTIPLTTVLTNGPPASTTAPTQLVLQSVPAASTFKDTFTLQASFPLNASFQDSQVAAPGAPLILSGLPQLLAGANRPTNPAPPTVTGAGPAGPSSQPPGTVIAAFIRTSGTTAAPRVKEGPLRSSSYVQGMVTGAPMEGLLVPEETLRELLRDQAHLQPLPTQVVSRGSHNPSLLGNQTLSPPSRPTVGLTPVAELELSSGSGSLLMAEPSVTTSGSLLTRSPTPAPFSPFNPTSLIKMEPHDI
# Chain of ETV5 (P41161 whole entry): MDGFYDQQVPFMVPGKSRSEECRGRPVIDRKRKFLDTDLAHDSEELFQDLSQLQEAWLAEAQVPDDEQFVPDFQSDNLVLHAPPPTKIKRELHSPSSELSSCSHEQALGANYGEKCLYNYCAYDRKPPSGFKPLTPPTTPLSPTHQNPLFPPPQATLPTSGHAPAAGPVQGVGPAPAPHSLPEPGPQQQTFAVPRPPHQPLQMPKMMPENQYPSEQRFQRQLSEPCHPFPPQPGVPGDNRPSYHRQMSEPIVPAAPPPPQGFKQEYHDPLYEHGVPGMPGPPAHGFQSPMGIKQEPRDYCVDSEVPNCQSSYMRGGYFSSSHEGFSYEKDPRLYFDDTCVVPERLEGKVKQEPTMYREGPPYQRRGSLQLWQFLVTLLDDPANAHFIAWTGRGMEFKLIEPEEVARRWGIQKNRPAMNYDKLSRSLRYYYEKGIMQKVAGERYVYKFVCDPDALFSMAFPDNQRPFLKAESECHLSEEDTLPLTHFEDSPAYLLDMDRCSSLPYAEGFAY
# Chain of HSF1 (Q00613 whole entry): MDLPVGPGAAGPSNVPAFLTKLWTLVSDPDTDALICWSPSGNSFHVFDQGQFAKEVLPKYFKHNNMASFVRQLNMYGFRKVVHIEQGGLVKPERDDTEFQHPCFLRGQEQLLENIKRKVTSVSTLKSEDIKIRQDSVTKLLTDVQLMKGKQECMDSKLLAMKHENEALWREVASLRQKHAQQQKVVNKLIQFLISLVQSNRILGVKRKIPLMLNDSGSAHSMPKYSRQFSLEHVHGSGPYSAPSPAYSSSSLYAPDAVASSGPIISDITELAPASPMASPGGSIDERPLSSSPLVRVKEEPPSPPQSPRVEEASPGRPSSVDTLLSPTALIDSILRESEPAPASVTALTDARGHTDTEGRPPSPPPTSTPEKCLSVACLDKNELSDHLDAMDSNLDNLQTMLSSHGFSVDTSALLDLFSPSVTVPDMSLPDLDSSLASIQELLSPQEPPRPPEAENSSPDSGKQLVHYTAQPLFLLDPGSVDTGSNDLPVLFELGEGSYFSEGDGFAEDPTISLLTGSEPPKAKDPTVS
sequence,measurement,setting,value
TACCTA,binding signal,[1],"1.2 fold enrichment (6-mer frequency, TF over GST control)"
same,binding signal,[2],"1.31 fold enrichment (6-mer frequency, TF over GST control)"
same,binding signal,[3],"1.28 fold enrichment (6-mer frequency, TF over GST control)"
same,binding signal,[4],"1.19 fold enrichment (6-mer frequency, TF over GST control)"
same,binding signal,[5],"1.3 fold enrichment (6-mer frequency, TF over GST control)"
same,binding signal,[6],"1.35 fold enrichment (6-mer frequency, TF over GST control)"
same,binding signal,[7],"1.21 fold enrichment (6-mer frequency, TF over GST control)"
same,binding signal,[8],"1.3 fold enrichment (6-mer frequency, TF over GST control)"
same,binding signal,[9],"1.55 fold enrichment (6-mer frequency, TF over GST control)"
same,binding signal,[10],"1.34 fold enrichment (6-mer frequency, TF over GST control)"
